Assay results as given in PubChem BioAssay AID720513 (Broad Institute, 2013).
About 480 (23%) of roughly 2,100 compounds were called active. Not shown: some 5% with an inconclusive outcome.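 How the source made its calls: active means fitted curve reaches 40% activation at or below the top valid concentration, in every replicate test; inconclusive means replicate tests disagree on the call; inactive means the rest, including activity in the opposite direction.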 Not all results are given here. Entries with a potency or affinity are not part of this list.

Assay: PGC1a acetylation increase, cellular AlphaLISA – cell-based, cherry-picked samples, set 6, dose response (AID 720513);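 further: cells made to overexpress flag tagged PGC1a plus GCN5 acetyltransferase by viral infection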
Settings: U2OS PGC1a acetylation AlphaLISA, overnight, 0 = neutral, -100 = inhibitor control; series mostly up to 19.5 µM; activation (acetylation increase): at the top concentration

Activation (acetylation increase), inactive:
C=C1CCN(c2ccc(C(=O)NCc3ccccc3)cc2[N+](=O)[O-])CC1 6.43%, C[C@H]1CN([C@@H](C)CO)C(=O)Cc2cc(NS(=O)(=O)c3ccc(Cl)cc3)ccc2O[C@H]1CN(C)Cc1ccc(-c2ccccc2)cc1 35.3%, O=C(Nc1ccc(Cl)c(Cl)c1)N[C@@H]1CC[C@H](CCn2cc(C3CC3)nn2)O[C@H]1CO 8.37%, O=S(=O)(N[C@@H]1CC[C@@H](CCNS(=O)(=O)c2ccccc2Cl)O[C@H]1CO)c1ccccc1 15%, C[C@@H]1CN([C@@H](C)CO)S(=O)(=O)c2ccc(-c3ccc(C#N)cc3)cc2O[C@H]1CN(C)C(=O)CN(C)C -16.6%, CC(C)C#Cc1cnc2c(c1)C(=O)N([C@@H](C)CO)C[C@@H](C)[C@@H](CN(C)C(=O)CN1CCOCC1)O2 31%, CCCN(CC)c1ncnc2[nH]ncc12 -16.1%, CCCOC1CCCN(C(=O)c2cc(Cl)c(Cl)cc2C(=O)O)C1 (configuration not stated) 5.2%, COc1ccc(-n2nc(C#N)c(Cl)cc2=O)cc1 -97.3%, Cc1ccc(N2C(=O)c3ccccc3NC2C(C)Cc2ccc3c(c2)OCO3)cc1 (configuration not stated) 11.5%, C[C@H](CO)N1C[C@H](C)[C@H](CN(C)Cc2ccc(Oc3ccccc3)cc2)Oc2c(NC(=O)Nc3ccc4c(c3)OCO4)cccc2C1=O -63.5%, Cc1ccc(S(=O)(=O)N(C)C[C@@H]2OCCCC[C@H](C)Oc3ccc(NS(C)(=O)=O)cc3C(=O)N([C@@H](C)CO)C[C@@H]2C)cc1 30.4%, Cc1nc2ccccc2n2c(O)c(CC(=O)O)cc12 27.1%, Cc1ccc(S(=O)(=O)N(C)C[C@H]2OCCCC[C@H](C)Oc3ccc(N(C)C)cc3C(=O)N([C@H](C)CO)C[C@@H]2C)cc1 26.9%, C(=C\c1ccccc1)/CN1CCN(C(c2ccnc3ccccc23)c2nnnn2C2CCCCC2)CC1 (configuration not stated) -15.6%, COc1cccc(CNC(=O)CCC2CCCN(Cc3ccc(OC(F)F)cc3)C2)c1 (configuration not stated) 36.4%, COc1ccc(C[C@@H]2OC3(C=CC(=O)C=C3)O[C@H]2Cc2ccc(OC)cc2)cc1 -102%, CC(=O)N(CCC(Cc1ccccc1)c1ccc2c(c1)OCO2)Cc1ccccc1F (configuration not stated) 28.5%, O=C(CN1CCOCC1)N[C@H]1CC[C@H](CCNC(=O)Nc2cc(F)ccc2F)O[C@H]1CO -4.65%, Cn1c(C(C#N)C(=O)c2sc3ccccc3c2Cl)nc2ccccc21 (configuration not stated) 4.54%, CN1CCN(c2ccc([N+](=O)[O-])cc2C(=O)Nc2ccccc2)CC1 14.4%, CC1CCCN(C(=O)Cc2ccc(F)cc2)C1 (configuration not stated) -34.7%, Cc1cccc(N2CCN(CC3CCCCC3)CC2)c1C 16.9% [at 10 µM], CCC(=O)N1CCN(c2ccc(Cl)cc2NC(=O)c2ccc([N+](=O)[O-])o2)CC1 3.87%, CC(c1ccccc1)C1CC(=O)N(c2ccc([N+](=O)[O-])cc2)C1=O (configuration not stated) 11.3%, Cc1ccc(N2CCN(CC(O)COC3CCCCC3)CC2)cc1 (configuration not stated) 29.2%, CC(C)C(NC(=O)c1ccc(C(C)(C)C)cc1)C(=O)O (configuration not stated) 43%, C[C@@H]1CCCCO[C@H](CN(C)C(=O)NC2CCCCC2)[C@@H](C)CN([C@@H](C)CO)C(=O)c2cc(NC(=O)NC3CCCCC3)ccc2O1 -13.8%, N#Cc1c(-c2ccccc2)c(-c2ccccc2)nn(CC(=O)NNC(=O)Nc2ccc(Cl)cc2)c1=O 6.86%, O=C(c1nc2nc(-c3ccccc3)cc(C(F)(F)F)n2n1)N1CCCCC1 -6.13%, CC[C@H](C)[C@H](NC(=O)c1ccc(Cl)cc1)C(=O)OCC(=O)c1ccc2c(c1)NC(=O)CO2 -58.8%, COc1cccc(CN2CCC(CO)(CC3CCCCO3)CC2)c1 (configuration not stated) 10.6%, OCC1(Cc2ccc(F)cc2F)CCCN(Cc2ccc(Cl)cc2)C1 (configuration not stated) 21.8%, N#Cc1cccc(-c2ccc(C3[C@@H]4CN(Cc5ccccc5F)C[C@H]3N4)cc2)c1 (some centres not stated) -96.5% [at 21 µM], COc1cccc(C2c3[nH]c4ccccc4c3CCN2Cc2cnc(C)s2)c1OC (configuration not stated) 14.4%, CCc1nccn1S(=O)(=O)c1cc(C)c(OC)cc1C 19%, COc1ccc(NC(=O)N[C@H]2CC[C@@H](CCn3cc(-c4ccccc4F)nn3)O[C@H]2CO)cc1 7.45%, CCOCCCNC(=O)C1CCN(C(=O)Nc2ccc(C)cc2)CC1 8.6%, CC(C(=O)N1CCc2ccccc2C1)N(c1ccccc1)S(C)(=O)=O (configuration not stated) -5.83%, CN(C)S(=O)(=O)c1cc(NC(=O)CN2CCc3ccccc32)ccc1Cl 21.9%, Cc1cc(=O)[nH]c(SCC(=O)N2CCc3ccccc3C2)n1 -6.79%, CCOC(=O)c1cnn(-c2ccccc2)c1-n1cccc1C(=O)C(=O)Nc1ccc(F)cc1 22.3%, CCOC(=O)c1ccc(NC(=O)CCS(=O)(=O)c2ccc(Br)s2)cc1 16.1%, CC(C)Oc1ccc2nnnn2n1 -8.35%, CCCSCC(=O)Nc1ncc2c(n1)-c1ccccc1CC2 -13.2%, C[C@H]1CN([C@@H](C)CO)S(=O)(=O)c2ccc(C#CC3CCCCC3)cc2O[C@@H]1CN(C)Cc1cccnc1 -61.9%, CCc1nc(SCC(=O)N2c3ccccc3Sc3ccccc32)c2ccccc2n1 -8.97%, O=C(c1ccco1)N1CCN(C(=O)N2c3ccccc3Sc3ccccc32)CC1 7.72%, O=c1[nH]c2ccccc2nc1/C=C/c1ccc(O)cc1 33.7% [at 10 µM], C[C@H]1CN([C@@H](C)CO)C(=O)c2cccc(NC(=O)Nc3ccc(F)cc3)c2O[C@@H]1CN(C)S(=O)(=O)c1cn(C)cn1 -10.4%, C[C@H](NS(=O)(=O)c1ccc2c(c1)OCCCO2)C(=O)N1CCN(Cc2ccccc2)CC1 -16.9%, COc1ccc2c(-c3ccccc3)cc(=O)[nH]c2c1 5.67%, O=C(c1cc(-c2ccccc2)nc2ccccc12)N1N=C(C(F)F)CC1(O)C(F)F (configuration not stated) -4.21%, C=CCn1c(SCC(=O)Nc2ccc(C(=O)O)cc2)nnc1-c1cccnc1 -17.5%, COc1ccc(NC(=O)N[C@@H]2C=C[C@@H](CC(=O)NCc3ccccn3)O[C@@H]2CO)cc1 8.22%, COc1ccc(C2(NC(C)=O)CCN(C(=O)CCC(=O)O)CC2)cc1 0.064%, CCN(C(=O)C1CC1)C1CCS(=O)(=O)C1 (configuration not stated) -3.69%, CN(c1ncnc(N)c1[N+](=O)[O-])C1CCS(=O)(=O)C1 (configuration not stated) -8.48%, COCC(=O)Nc1ccc2c(c1)OC[C@@H](C)N(C(=O)c1ccccn1)C[C@@H](C)[C@@H](OC)CN(C)C2=O 16.6%, CC1CCCCC1NC(=O)C1CCN(S(=O)(=O)N2CCOCC2)CC1 (configuration not stated) 27.5%, C[C@H](CO)N1C[C@H](C)[C@@H](CN(C)CC2CC2)Oc2cc(-c3cccnc3)ccc2S1(=O)=O -23.9%, CCSc1nnc(NC(=O)CSC2=NCCS2)s1 1.43%, COc1cccc(N2C(=O)CC(N3CCC(c4nc5ccccc5[nH]4)CC3)C2=O)c1 (configuration not stated) -0.89%, O=C(Cc1ccncc1)NCC[C@H]1CC[C@@H](NC(=O)C2CC2)[C@H](CO)O1 -0.064% [at 21 µM], CCOC(=O)C1=C(CNCc2ccc(C)cc2)NC(=O)NC1c1cc(C)ccc1C (configuration not stated) -10.4%, CCN(CC)S(=O)(=O)c1cccc(-c2nnc(SCc3ncc(-c4ccccc4)o3)n2C)c1 13.4%, Cc1nc2ccc(C(=O)Nc3ccccc3Cl)cc2s1 17%, NC(=O)NC(=O)Nc1ccccc1Cl 9.99%, CCN(CC)C(=O)[C@H]1CC(CC(=O)NCc2cccc(C(F)(F)F)c2)C(=O)N2CCc3c([nH]c4ccccc34)[C@]12C (some centres not stated) -31.4%, CC(=O)Nc1ccc(S(=O)(=O)N2CCN(c3ccccn3)CC2)cc1 -5.59%, O=C(CCNC(=O)C1CCN(S(=O)(=O)c2ccc(F)cc2)CC1)NCc1ccccc1Cl -1.53%, N#Cc1cc2c(=O)n3ccccc3nc2n(Cc2cccnc2)c1=O 5.98%, O=C1C2C3CCC(C3)C2C(=O)N1CNc1ccc(F)cc1 (configuration not stated) -2.1%, O=c1cc(CSc2ccccn2)[nH]c(=O)[nH]1 -18.7%, Cc1nc2[nH]c(=O)c3c(n2n1)NC1=C(C(=O)CC(C)(C)C1)C3c1ccccc1 (configuration not stated) 14.3% [at 10 µM], O=[N+]([O-])c1ccc(Oc2cccc(F)c2)c2ccncc12 -24.5%, Cc1cccc(S(=O)(=O)N(C)C[C@@H]2OCc3cn(nn3)CCCC(=O)N([C@@H](C)CO)C[C@H]2C)c1 -2.84%, O=C(OCn1ncc(Cl)c(Cl)c1=O)c1ccc(C(F)(F)F)cc1 -30.8%, O=C(NC1CCCN(Cc2ccc(Cl)cc2)C1)c1ccccc1C(F)(F)F (configuration not stated) 19.9%, CCc1nc(N)nc(N)c1-c1ccc(Cl)cc1 -18.4%, CCOC(=O)C1CCN(C2=NC(=O)/C(=C/c3ccc(O)cc3)S2)CC1 -3.08%, Cc1cccc2cc(CN(Cc3nnnn3Cc3ccco3)C3CCCC3)c3nnnn3c12 6.98%, COc1cccc2c1C(CO)N1C(C#N)C3CC(C(=O)O)C(C1C2)N3C (configuration not stated) -55.3%, Cc1cccc(-n2c(CNC(=O)c3cccc([N+](=O)[O-])c3C)n[nH]c2=S)c1 15.6%, COc1cccc(N(CC(=O)N2CCN(Cc3ccccc3)CC2)S(C)(=O)=O)c1 23.1%, CCC(C)(C)n1nnnc1C(c1cccnc1)N1CCCC(C)C1 (configuration not stated) 3.35%, C[C@H](CO)N1C[C@H](C)[C@@H](CN(C)C(=O)C2CCCCC2)Oc2cc(C#Cc3ccncc3)ccc2S1(=O)=O -89.9%, COc1ccc(NC(=O)/C(Cl)=C(/Cl)S(=O)Cc2ccccc2)cn1 (configuration not stated) -114%, O=C(CNC(=O)c1sc2ccccc2c1Cl)NCc1ccccc1 8.91%, O=C(Nc1ccc2c(c1)C(=O)N(c1ccccc1)C2=O)c1cccs1 -23.8%, Cc1cccc(N(CC(=O)NC(C)(C)C)C(=O)CNC(=O)c2cccs2)c1 17%, CN(C)C(=O)C[C@@H]1C=C[C@@H](NS(=O)(=O)c2ccccc2)[C@@H](CO)O1 -4.45%, CO[C@@H]1CN(C)C(=O)c2ccc(NC(=O)Nc3c(C)noc3C)cc2OC[C@H](C)N(CC2CC2)C[C@@H]1C -2.51%, CCS(=O)(=O)c1ccc(O)c(NC(=O)COc2ccc(Br)cc2)c1 5.32%, O=C(CSc1nnnn1-c1ccc(F)cc1)NNC(=O)c1ccco1 -9.31%, CC(=O)Nc1ccc(NC(=O)c2cc(=O)c3ccccc3o2)cc1 -0.676%, Cc1cc(=O)[nH]c2c1c(C)nn2C1CCCC1 -7.95%
